# Reference: the supplement of paper PMC6555819
# Test system: FXR:RXRa (NR concentration 270 nM, RXRa partner concentration 90 nM)
# Assay: PBM binding z-score (relative to random genomic background probes); higher = stronger binding; sequences stand for … in GC…GCGATTGACAGCGTAGAATGAAGG
# In short: (§1)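 Binding buffer was PBS pH 7.4 with 2% milk, 0.02% Triton X-100, 1 mM DTT, 0.2 mg/mL BSA and 0.4 mg/ml salmon testes DNA. In it, ligand-free nuclear receptor dimers were incubated 1 h on custom Agilent 4×180K protein-binding microarrays carrying double-stranded probes. Antibodies against each partner (one per run) detected binding, and z-scores were calculated against random background probes after regression normalization of scanned fluorescence.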
row,Sequence,PBM binding z-score
1,AATACTGGGTCATCGTAGGCCAGAGTACGCACAG,3.75
2,CAGCCTAGGTCAGGGCCGGTATAGGAGGAACGTT,1.62
3,TAGCCTAGTTCATTGGGCCAGTATAGTACGCATC,-0.0548
4,ATCGAAAGGTCGAAGTGAGTATAGAGAAAGGGAA,3.94
5,GCTAGTTGGTCAGTAACAGGTCACACACCGGTCG,0.984
6,GCTAGTTGTTCAGTAAAAGGTCACACACCGGTCG,3.26
7,CCGACTGAGGCATAAGGTTACCATAAGCCAGCCC,0.414
8,GATACAGGGTCAGCTAAAGGCCAGAGTATGGAAA,4.35
9,CCGACTGGAGCAAAGGTTACCATACTCAGTACGA,0.849
10,CGTCCAAGGTCAGAGAGGTCAGTGGATGCCGAGT,6.14
11,ACTAGTTGGTCAGCTGAGGTCACCCACAATTCGG,3.88
12,ATCTCTTGGTAAAGTTCAGTGAAAGATCGATAGA,1.08
13,CAAACTAGGTCAAGAGGTCGAAGTCCGCTTCCCG,5.04
14,TAGTCTAGGTCATGCGGGCCAGTATAGTGTCGGC,4.02
15,CCCACTGGGCCAAAGGTCATTGATTCCAATGCTC,4.95
16,ACTAGCAGGCCAAGTTTGGGTCACTCTAACAAAG,0.184
17,CATACAGGGTCAGCTAGTCCAGAGTAGGGACGGC,4.47
18,GCTGCTAGGTCAAATGATGGTCAGCTAAAGCTCG,4.42
19,TGAAAGAGGTTAAAGATCAGGGAACGTGGCGTCG,3.91
20,AGAACGAGGGCAATGAATTGATAGCACGGGTGGC,0.314

row,Sequence,PBM binding z-score
1,ATATGTGGGTTACATCCGGGTCATTCAGGCTATG,2.27
2,ATACCAGGGTGATCGTGAGGTCGTTGATACTAAC,1.34
3,TCTAGCAGGCCAGACGGTCACTCAAGAGGTACGG,-0.139
4,ACTATTAGTTGAAACGAGGGCAACCGATAGGTTG,1.41
5,GCTGCTAGGTCAACTGATAGTCAGCTAAAGCTCG,4
6,GCTAGCGGGCCATTTGGGTCACTCAATGACGGGC,-0.0868
7,CCGACTGGGGCTTAAGGTTACCATAAGCCAGCCC,0.202
8,CGAACGAGGGCATGTGTTGATAGCAAATGCCGAT,0.387
9,CAAACTAGGTCAAGGGTCAAAGTCGAGCCAACCA,7.52
10,AGAACGAGGGCAATGAGTTGATAGAACGGGTGGC,0.324
11,ATCTCTATGTAAAGTTCAGTGAAAGATCGATAGA,0.881
12,GCTTGTAGATCAAGGTTAAGAAAGACTAAGCTAA,0.0354
13,GCTATTAGTTGAAGGGGCAACCGAATGATTCTCG,-0.0427
14,AGTCAAAGTTCACTAGGTACCGTAAGATTCAGCT,4.67
15,TAGCCTAGGTCAGATCGGGCCTGTATACGCTATA,1.56
16,TCATATAGGTAAAGGTGTAAGTCGAACGATATGA,0.564
17,GCGACTGGGGCATCAGCAGGTTACCATAACTTAA,0.0865
18,GCAGACAGGTGAAACGCAGGTAAATCAGGGTGGC,-0.326
19,CAAACTAGGTCACCGGAAGGTCAAAGTCCGCATG,6.27
20,ACTATTAGTTGACTTAGGGTAACCGATACGACGC,0.985

# Test system: LXRa:RXRa (NR concentration 270 nM, RXRa partner concentration 90 nM)
# Assay: as above
# In short: as §1
row,Sequence,PBM binding z-score
1,AATACTGGGTCATCGTAGGCCAGAGTACGCACAG,4.06
2,CAGCCTAGGTCAGGGCCGGTATAGGAGGAACGTT,0.777
3,TAGCCTAGTTCATTGGGCCAGTATAGTACGCATC,0.147
4,ATCGAAAGGTCGAAGTGAGTATAGAGAAAGGGAA,3.53
5,GCTAGTTGGTCAGTAACAGGTCACACACCGGTCG,1.45
6,GCTAGTTGTTCAGTAAAAGGTCACACACCGGTCG,4.29
7,CCGACTGAGGCATAAGGTTACCATAAGCCAGCCC,2.01
8,GATACAGGGTCAGCTAAAGGCCAGAGTATGGAAA,2.74
9,CCGACTGGAGCAAAGGTTACCATACTCAGTACGA,1.39
10,CGTCCAAGGTCAGAGAGGTCAGTGGATGCCGAGT,5.17
11,ACTAGTTGGTCAGCTGAGGTCACCCACAATTCGG,3.1
12,ATCTCTTGGTAAAGTTCAGTGAAAGATCGATAGA,2.09
13,CAAACTAGGTCAAGAGGTCGAAGTCCGCTTCCCG,4.11
14,TAGTCTAGGTCATGCGGGCCAGTATAGTGTCGGC,3.48
15,CCCACTGGGCCAAAGGTCATTGATTCCAATGCTC,4.92
16,ACTAGCAGGCCAAGTTTGGGTCACTCTAACAAAG,-0.0297
17,CATACAGGGTCAGCTAGTCCAGAGTAGGGACGGC,2.76
18,GCTGCTAGGTCAAATGATGGTCAGCTAAAGCTCG,3.62
19,TGAAAGAGGTTAAAGATCAGGGAACGTGGCGTCG,3.07
20,AGAACGAGGGCAATGAATTGATAGCACGGGTGGC,0.102

row,Sequence,PBM binding z-score
1,ATATGTGGGTTACATCCGGGTCATTCAGGCTATG,4.1
2,ATACCAGGGTGATCGTGAGGTCGTTGATACTAAC,1.44
3,TCTAGCAGGCCAGACGGTCACTCAAGAGGTACGG,-0.465
4,ACTATTAGTTGAAACGAGGGCAACCGATAGGTTG,0.609
5,GCTGCTAGGTCAACTGATAGTCAGCTAAAGCTCG,2.78
6,GCTAGCGGGCCATTTGGGTCACTCAATGACGGGC,-0.0931
7,CCGACTGGGGCTTAAGGTTACCATAAGCCAGCCC,1.84
8,CGAACGAGGGCATGTGTTGATAGCAAATGCCGAT,0.273
9,CAAACTAGGTCAAGGGTCAAAGTCGAGCCAACCA,5.72
10,AGAACGAGGGCAATGAGTTGATAGAACGGGTGGC,0.221
11,ATCTCTATGTAAAGTTCAGTGAAAGATCGATAGA,1.72
12,GCTTGTAGATCAAGGTTAAGAAAGACTAAGCTAA,0.884
13,GCTATTAGTTGAAGGGGCAACCGAATGATTCTCG,-0.304
14,AGTCAAAGTTCACTAGGTACCGTAAGATTCAGCT,5.23
15,TAGCCTAGGTCAGATCGGGCCTGTATACGCTATA,0.715
16,TCATATAGGTAAAGGTGTAAGTCGAACGATATGA,0.266
17,GCGACTGGGGCATCAGCAGGTTACCATAACTTAA,0.156
18,GCAGACAGGTGAAACGCAGGTAAATCAGGGTGGC,-0.128
19,CAAACTAGGTCACCGGAAGGTCAAAGTCCGCATG,6.15
20,ACTATTAGTTGACTTAGGGTAACCGATACGACGC,1.09
